In all, about 63,000 compounds went through this assay and about 1,100 (1.7%) were called active. This is one part of a sample in which actives are shown more often than they occur. Cut-off read from the data, not from the text of the source: active = cytotoxicity above about 50%; inactive = the rest. Potency and affinity values are given separately.

The test can be described thus: HPDE-C7 pancreatic duct cell viability loss – fluorescence, HTS (AID 430).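 Note: cells exposed to compound for 48 hours before viability readout; 0% = vehicle and 100% = reference cytotoxic drug.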 Particulars: HPDE-C7 pancreatic duct cells viability, at 10 µM, stronger effect = higher value.
`CNc1cc(C)nc(-n2nc(C)cc2C)n1`: the cytotoxicity is -0.2% (inactive). Next, `Cc1nn(CC(O)Cn2c3c(c4ccccc42)CCN(C)C3=O)c(C)c1Br` (stereo unspecified): -4.2% (inactive). For `CCOC(=O)COn1c(=O)c[n+]([O-])c2ccccc21` the value was -1.5% (inactive); for `O=S(=O)(c1cccc2nsnc12)N1CCN(c2ncccn2)CC1`, -8.5% (inactive); for `Cc1csc(SCc2nnc(-c3ccccc3Br)o2)n1`, -11.9% (inactive). Next, `CCOC(=O)C1=C(CSc2nc3c(cc2C#N)CN(C)CC3)OC(N)=C(C#N)C1c1ccccc1` (stereo unspecified): 3.4% (inactive); `Cc1ccc(NC(=O)N2CCC(C(=O)NCCC3=CCCCC3)CC2)cc1`: -6.2% (inactive); `CN(C)c1ccc2c(c1)OC(N)=C(C#N)C2c1cccc(F)c1` (stereo unspecified): 62.6% (active).

In the case of `Cc1[nH]n2c(=O)cc(C(C)(C)C)nc2c1-c1ccccc1`, the cytotoxicity is 76.6% (active). Turning to `CCC(=O)N1CCN(c2ccc(NC(=O)c3ccc4c(c3)OCO4)cc2)CC1`, the cytotoxicity is -5.7% (inactive). For `CN(C)C=Nc1ncc2c([nH]c3ccccc32)c1C#N` the value was 15.4% (inactive). For `O=C(Nc1nnc(CC2=CCCCC2)s1)c1cccs1` the value was 0.5% (inactive); for `N#Cc1cc2c(nc1SCC(=O)NCc1ccc3c(c1)OCO3)CCCCC2`, -27.8% (inactive); for `CC(C)CCNc1ncnc2c1nnn2Cc1ccccc1Cl`, -10.8% (inactive). Next, `CCN(C(=O)CCS(=O)(=O)c1ccc(Br)cc1)c1ccc2c(c1)OCO2`: 8.6% (inactive); `CC(C)C1N(S(=O)(=O)c2ccccc2)CCN1S(=O)(=O)c1ccccc1`: 2% (inactive).

On to `O=S(=O)(Nc1ccc2c(c1)OCCO2)c1ccc2oc3ccccc3c2c1`, for which the cytotoxicity was 83.9% (active). For `FC(F)(F)c1cc(-c2ccco2)nc(NCc2ccccc2)n1` the value was 9.1% (inactive); for `Cc1cc(NC(=O)CCCS(=O)(=O)c2nc(-c3cccs3)cc(C(F)(F)F)n2)no1`, 3.6% (inactive). `c1ccc(-c2cc(-c3nc(-c4ccccn4)no3)c3ccccc3n2)cc1`: the cytotoxicity was 70.4% (active). Next, `CCCc1cc(-c2[nH]ncc2-c2ccc(C(=O)OCC)o2)c(O)cc1O`: 4.4% (inactive). Next, `Cc1ccc(C(=O)CSC2=C(C#N)C(c3ccco3)CC(=O)N2)c(C)c1` (stereo unspecified): -3% (inactive); `Cc1cc(C)nc(Nc2n[nH]c(-c3ccccc3Br)n2)n1`: -1.8% (inactive); `O=S(=O)(c1cc(C(F)(F)F)ccc1Cl)N1CCCCCC1`: -4% (inactive).

Consider `O=C(O)c1[nH]c2ccc(Cl)cc2c1CC(=O)N1CCN(c2ccccc2)CC1`, for which the cytotoxicity is 5.3% (inactive). For `CN(C)/C=C1/Sc2ccccc2C1=O` the value was -34.3% (inactive).
